In PubChem BioAssay AID1259240 (Keith Lab, Institute of Cancer Science, University of …, 2017):
Values without a mark were called inactive. Calls of active or inactive are those of the source. No stated cut-off is given here; in the data, active means fold change mostly below about -2 (no sharp cut-off); inactive means mostly above about -1.8.

experiment: TERT promoter activity modulators, primary screen, cell-based, luciferase reporter, human (AID 1259240); details: A2780 TERT promoter luciferase reporter, 16 h; at 20 µM, fold versus average of vehicle-only wells

Row | Compound | fold change | outcome
1 | O=C(Cn1c(=O)c(C(F)(F)F)nc2ccccc21)N1CCCC1 | -1.02 | 
2 | CCOC(=O)N1CCC(Nc2c(N3CC(C)CC(C)C3)c(=O)c2=O)CC1 (stereo unspecified) | 1.09 | 
3 | COc1ccc(N2CN=c3s/c(=C4\C(=O)N(C)c5ccccc54)c(=O)n3C2)cc1 | -1.56 | 
4 | Cn1c(SCC(=O)NCc2ccco2)nnc1-c1c[nH]c2ccccc12 |  | inactive
5 | CCOC(=O)N1CCN(c2c(NCC3CCCO3)c(=O)c2=O)CC1 (stereo unspecified) | 1.16 | 
6 | Cc1[nH]nc2c1C(c1ccccc1F)NC2=O (stereo unspecified) | -1.71 | 
7 | COc1ccc(-c2n[nH]c3c2C(c2ccccc2)NC3=O)cc1 (stereo unspecified) | -1.24 | 
8 | CCCCC1=NN(C(=O)C(=O)Nc2ccc(Br)cc2)C(O)(C(F)(F)F)C1 (stereo unspecified) | 1.01 | 
9 | Cn1c(C(=O)N2CCC(C(=O)NCCc3c[nH]c4ccccc34)CC2)cc2sccc21 | -1.05 | 
10 | Cn1nc(-c2ccc(C(=O)N3CCCC3)cc2)c2ccccc2c1=O | 1.06 | 
11 | CC(C)CCNC(=O)Cn1c(=O)oc2cc(S(=O)(=O)N3CCc4ccccc43)ccc21 | 1.17 | 
12 | CN(C)C(=O)Nc1ccc2snnc2c1 | 1.12 | 
13 | CC(C)n1cnc2cc(NCc3ccccn3)ccc21 | -1.44 | 
14 | CCc1ccc(N2CC(O)=C(c3nc4ccccc4c(=O)[nH]3)C2=N)cc1 |  | inactive
15 | COc1ccc(NC(=O)CSc2nc(-c3ccco3)cc(C(F)(F)F)n2)c(OC)c1 | -1.96 | 
16 | CN(CC(=O)NC(C)(C)C)S(=O)(=O)c1ccc2c(c1)c(=O)n(C)c(=O)n2C | -1.36 | 
